# Assay outcomes deposited in PubChem by several laboratories.
# Most compounds without a hit are left out; they make up all but 4.1% or so of the library.
# CaV13 ICDI inh: Disruptors of the CACNA1D IQ motif to Ca2+-dependent inactivation inhibitor domain association, primary screening, Förster resonance energy transfer in intact living …; 340,000 compounds, 0.098% hits; AID 743397; inhibition, % at 12.3 µM; HEK cells, CFP/YFP FRET ICDI-IQ, plate reader, 10 min; percent FRET-ratio fall versus neutral wells;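 active = mean replicate inhibition of at least 30% and at least 1% of replicates passing that level; inconclusive = only one of the two criteria is met; inactive = neither criterion is met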
# ALR inh: blocks human ALR sulfhydryl oxidase activity. P55789. purified ALR, DTT oxidation, H2O2 HRP-luminol luminescence. inhibition, % (no concentration beside the values). 290,000 compounds, 3.8% hits. AID 485317;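 active = mean replicate inhibition above about 79%, with every replicate also reaching it, limit read from the data; inconclusive = only one of the two criteria met; inactive = mean below limit and not every replicate reaching it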
# M18AAP inhibitor: blocks P. falciparum M18 aspartyl aminopeptidase. 290,000 compounds, 1.2% hits. inhibition, % at 7.35 µM. AID 1822. recombinant PfM18AAP, H-Glu-NHMec fluorogenic cleavage;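 active = inhibition above the campaign mean inhibition over all tested compounds plus 3 SD, cut at about 28% in these data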
# PolyA inh: yeast polyadenylation inhibition | S. cerevisiae SKY197-pL101 polyadenylation reporter, beta-gal luminescence; efflux-impaired pdr1/pdr3 knockout yeast; score 100 = 6 SD above DMSO | activity score, % at 12 µM | 300,000 compounds, 0.02% hits | AID 1875;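 active = lowest replicate activity score at least 50, where 100 means six control SD above control mean; inconclusive = lowest score under 50 but half or more replicates reach 50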;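 note: yeast exposed to compound for 9 h at 30 °C; higher score means more reporter readthrough which indicates perturbed polyadenylation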
# IDE cell activ: IDE (human) activation, cell-based; HEK cells, FAbeta-B cleavage, fluorescence polarization; 0% vehicle, 100% cell-free pure enzyme wells; activation, % at 5.96 µM; 340,000 compounds, 0.073% hits;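 active = activation above the mean of all tested compounds plus 3 SD, set per screening campaign, cut at about 17% in these data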
# Target sequence (P14735 whole entry, looked up): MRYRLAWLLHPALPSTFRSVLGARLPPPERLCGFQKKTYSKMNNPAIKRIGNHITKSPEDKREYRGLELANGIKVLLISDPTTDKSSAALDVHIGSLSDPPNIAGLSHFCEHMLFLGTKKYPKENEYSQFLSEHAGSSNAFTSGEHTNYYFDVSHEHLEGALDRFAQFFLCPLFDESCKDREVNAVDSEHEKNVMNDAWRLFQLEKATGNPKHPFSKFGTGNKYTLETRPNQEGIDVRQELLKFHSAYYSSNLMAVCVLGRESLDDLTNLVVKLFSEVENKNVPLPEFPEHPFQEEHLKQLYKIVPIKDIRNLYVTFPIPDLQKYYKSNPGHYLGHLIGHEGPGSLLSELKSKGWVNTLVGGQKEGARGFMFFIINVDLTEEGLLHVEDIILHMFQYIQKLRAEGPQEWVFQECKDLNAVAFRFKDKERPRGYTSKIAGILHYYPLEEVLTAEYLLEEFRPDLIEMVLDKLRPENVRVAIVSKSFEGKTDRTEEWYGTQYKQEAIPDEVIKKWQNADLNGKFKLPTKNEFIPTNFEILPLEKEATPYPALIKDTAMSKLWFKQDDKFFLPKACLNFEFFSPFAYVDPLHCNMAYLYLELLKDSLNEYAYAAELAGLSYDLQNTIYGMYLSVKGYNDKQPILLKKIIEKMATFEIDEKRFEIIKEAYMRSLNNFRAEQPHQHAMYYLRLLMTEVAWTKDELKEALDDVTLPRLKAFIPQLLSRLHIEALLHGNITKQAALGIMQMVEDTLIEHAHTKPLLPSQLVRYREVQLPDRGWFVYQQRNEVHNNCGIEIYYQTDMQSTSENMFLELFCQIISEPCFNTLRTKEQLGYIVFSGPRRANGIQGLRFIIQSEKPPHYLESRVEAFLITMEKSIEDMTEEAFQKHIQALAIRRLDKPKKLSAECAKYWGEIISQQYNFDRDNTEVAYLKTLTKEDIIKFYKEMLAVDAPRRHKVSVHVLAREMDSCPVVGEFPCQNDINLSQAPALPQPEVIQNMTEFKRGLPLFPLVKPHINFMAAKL
# IDE cell inh: inhibits human insulin-degrading enzyme in HEK cells | 320,000 compounds, 0.41% hits | FAbetaB cleavage, fluorescence polarization | P14735 | inhibition, % at 5.59 µM;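 active = percent inhibition above the average of all tested compounds plus 3 SD, set per screening campaign, cut at about 16% in these data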;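 note: IDE supplied by intact live HEK cells; FP after avidin binding of uncleaved biotin substrate so inhibition keeps polarization high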
# IDE cell inh cf: confirmation of human insulin-degrading enzyme inhibitors in cells; shares compounds with IDE cell inh; HEK cells, FAbetaB cleavage, fluorescence polarization; inhibition, % at 5.59 µM; 1,200 compounds, 51% hits; AID 435028;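 active = mean inhibition across triplicate wells above the cutoff set by the earlier primary insulin-degrading enzyme screen, cut at about 16% in these data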
# HEK cytotox: counter-screen for IDE inhibitors: cytotoxicity in HEK cells; shares compounds with IDE cell inh; HEK293 cytotoxicity, ATP luminescence; inhibition, % at 5.59 µM; 1,200 compounds, 28% hits; AID 449730; in the data active = inhibition above about 22%
# Hits are given with their value; - = inactive; ? = inconclusive; . = not tested or not shown.
SMILES,CaV13 ICDI inh,ALR inh,M18AAP inhibitor,PolyA inh,IDE cell activ,IDE cell inh,IDE cell inh cf,HEK cytotox
O=C(CC1Sc2ccccc2NC1=O)Nc1cccc(-c2nnc3n2CCCCC3)c1 (stereo not drawn),-,.,-,-,-,17,-,-
CCOC(=O)C1=CC[C@@H](c2cccc(C)c2)N(S(=O)(=O)c2ccc(C)cc2)[C@H]1C(=O)OCC,-,-,.,.,-,16,-,-
Nc1ccn(CCCNCC(c2ccccc2)c2ccccc2)c(=O)n1,-,.,.,.,.,.,.,.
CC(=O)NC(c1cccs1)c1cc(Cl)c2ccccc2c1O (stereo not drawn),-,-,.,.,-,19,-,-
CC(=O)Oc1ccc(Cn2c(C)c(C(=O)NCc3ccc4c(c3)OCCO4)sc2=O)cc1,-,.,.,.,.,.,.,.
O=C(O)CN1C(=O)C=CC1=O,-,.,.,.,.,.,.,.
C(=N\NC1=Nc2cccc3cccc1c23)/c1cccnc1,-,-,-,-,-,23,-,-
O=c1oc2c3c4c(cc2c(C(F)(F)F)c1CCN1CCOCC1)CCCN4CCC3,-,-,-,-,-,36.9,67.7,-
O=C(Nc1ccccc1F)Nc1ccccc1F,-,-,-,-,-,-,.,.
OCCCNc1ncnc2c1ncn2[C@H]1CN(Cc2ccc(-c3ccccc3)cc2)C[C@@H](CO)O1,-,.,.,.,.,.,.,.
CSCCC(NC(=O)c1ccc(C)o1)C(=O)O (stereo not drawn),-,-,-,-,-,-,.,.
CCn1nnc(NC(=O)C(c2ccccc2)c2ccccc2)n1,-,-,-,-,-,-,.,.
CCC(=O)Nc1ccc(NC(=O)c2oc3ccccc3c2C)cc1,-,-,-,-,-,16.6,-,-
Nc1[nH]c(C(=O)c2ccc(Br)cc2)c(-c2ccncc2)c1C(=O)c1ccccc1,-,.,.,.,.,.,.,.
CN1CCN(c2ncnc3c2[nH]c2ccc(F)cc23)CC1,-,-,-,-,-,23,-,-
O=C(Nc1ccccc1)c1nccn1Cc1ccc(F)cc1,-,-,-,-,-,-,.,.
N#C/C(C(=O)Nc1ccc(Cl)cc1)=C(/S)Nc1ccccc1,-,-,57,-,-,46,-,24
Cc1ccc2nc(/C(C#N)=C/c3ccc(-c4ccccc4C(=O)O)o3)[nH]c2c1,-,-,-,-,-,85,115,-
COc1ccc(C(CC(=O)N2CCCC2)c2ccc(F)cc2)cc1 (stereo not drawn),-,-,-,-,-,17.0,-,-
CCOc1ccc(N2C(=O)S/C(=C\c3ccc(O)c(OC)c3)C2=O)cc1,-,-,-,-,-,19,20,-
CC(=O)NN(O)C1N(C)C(=O)N(Cc2ccccc2)C1(C)C (stereo not drawn),-,-,.,-,-,-,.,.
O=C(CN1CCCCC1)Nc1ccccc1,-,.,-,-,-,-,.,.
Cc1cccc(NC(=O)c2cc(NC(=O)C3CCCCC3C(=O)O)ccc2N2CCCCC2)c1 (stereo not drawn),-,.,-,.,-,-,.,.
CN(C)c1ccc(/C=C2\SC(=O)N(CCc3nnc(N)s3)C2=O)cc1,-,97,-,-,-,30,22,-
CC1CC(=O)N(C)c2cc([N+](=O)[O-])ccc2N1 (stereo not drawn),-,-,-,-,-,-,.,.
SMILES,CaV13 ICDI inh,ALR inh,M18AAP inhibitor,PolyA inh,IDE cell activ,IDE cell inh,IDE cell inh cf,HEK cytotox
O=C(CN1CCC(C(=O)c2ccc(F)cc2)CC1)Nc1ccc(F)cc1,-,-,-,-,-,-,.,.
CCOc1ccc(-c2c(C(=O)N/N=C/c3ccc(OC)cc3)nnn2-c2nonc2N)cc1,-,-,-,-,-,20,-,-
Cc1nc2ccc(NC(=S)NC3CCCCC3)cc2nc1C,-,.,-,-,-,21,-,-
O=C(Nc1ccc2nc(-c3cccs3)[nH]c2c1)c1cccs1,-,-,-,-,-,21,-,22
Brc1ccc2[nH]c3c(N4CCc5ccccc5C4)ncnc3c2c1,.,.,-,-,.,55,41,66
O=C(CCCOc1ccc(Cl)cc1Cl)NCc1ccncc1,-,-,-,-,-,24,-,-
CCCCCCc1cc2cc(-c3nnc(-c4ccccc4O)o3)c(=O)oc2cc1O,-,-,-,-,-,38,118,-
O=S(=O)(c1ccc(NC2CCCc3ccccc32)nc1)N1CCOCC1 (stereo not drawn),-,-,-,-,-,19.2,-,-
COc1cc(/C=C2\SC(=S)N(Nc3ccccc3)C2=O)ccc1O,-,?,-,-,-,128.5,142.4,-
COc1cc(OC)c(C(=O)OC(C)C(=O)NCc2ccc3c(c2)OCO3)cc1OC (stereo not drawn),-,-,.,.,-,-,.,.
CCOc1ccccc1NC(=S)Nc1ccccc1F,-,-,-,-,-,-,.,.
Cc1ccc(N2CC(C(=O)OCC(=O)Nc3ccccc3F)CC2=O)cc1 (stereo not drawn),-,-,-,-,-,-,.,.
O=C(N/N=C/c1ccc(Cl)cc1Cl)c1cccc(N2CCCC2=O)c1,-,-,-,?,-,34,-,-
Cc1ccc2nc(/C(C#N)=C\c3ccc(N4CCOCC4)o3)[nH]c2c1,-,-,-,?,-,48,26,27
COc1ccc(CCNC(=O)c2ccc(Cl)c(S(=O)(=O)N(C)c3ccccc3)c2)cc1,-,-,-,-,-,18,-,34
CCOc1ccc(/C=C2\SC(=S)N(NS(=O)(=O)c3ccccc3)C2=O)cc1OC,-,.,-,-,-,-,.,.
C=CCNc1cccc2c1S(=O)(=O)N[C@H](C)CO2,-,.,.,.,.,.,.,.
COc1cccc(C2C=C(c3ccc(Br)s3)Nc3ncnn32)c1OC (stereo not drawn),.,-,32,-,-,32,-,-
Cc1cc2nc(/C(C#N)=C\c3ccc(-c4ccccc4C(=O)O)o3)[nH]c2cc1C,-,-,-,-,-,31,134,-
CCN(CC)S(=O)(=O)c1ccc(N2CCCC2)c(NC(=O)C2=NN(c3ccccc3)C(=O)CC2)c1,-,-,.,.,-,-,.,.
COc1cc2c(cc1OC)C(COc1ccc(F)cc1)N(C(=O)c1ccco1)CC2 (stereo not drawn),-,-,-,-,-,-,.,.
COc1ccc(OC)c(/C=C2\Oc3cc(OCC(=O)N4CCC(C(=O)O)CC4)ccc3C2=O)c1,.,-,-,-,-,22,65,-
CCOc1ccc(-c2cnc(NCc3cccc4ccccc34)n2CCOC)cc1,-,-,-,-,-,-,.,.
CCOc1cc(/C=C2\SC(=S)N(NS(=O)(=O)c3ccccc3)C2=O)ccc1O,-,99.1,-,-,-,39.2,109.4,-
COC1=CC(=O)OC(c2ccc(C#N)cc2)C1 (stereo not drawn),-,.,.,.,.,.,.,.
